Screening data (PubChem BioAssay)
The list is not random: actives were taken first. Their share in the collection is about 3.3%.
Mcl1-Noxa inh: Mcl-1/Noxa interaction inhibition. Q07820. TR-FRET Mcl-1/Noxa peptide binding, 2 h. inhibition, % at 21.7 µM. 1.5% of 220,000 active;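 active = compounds that cut the protein-peptide binding signal by more than 50% relative to plate controls in a single-dose test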;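 note: His-tagged Mcl-1 with rhodamine Noxa BH3 peptide and terbium anti-His antibody; 0% = Mcl-1 plus Noxa peptide wells and 100% = peptide-only wells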
Target sequence (Q07820 whole entry, looked up): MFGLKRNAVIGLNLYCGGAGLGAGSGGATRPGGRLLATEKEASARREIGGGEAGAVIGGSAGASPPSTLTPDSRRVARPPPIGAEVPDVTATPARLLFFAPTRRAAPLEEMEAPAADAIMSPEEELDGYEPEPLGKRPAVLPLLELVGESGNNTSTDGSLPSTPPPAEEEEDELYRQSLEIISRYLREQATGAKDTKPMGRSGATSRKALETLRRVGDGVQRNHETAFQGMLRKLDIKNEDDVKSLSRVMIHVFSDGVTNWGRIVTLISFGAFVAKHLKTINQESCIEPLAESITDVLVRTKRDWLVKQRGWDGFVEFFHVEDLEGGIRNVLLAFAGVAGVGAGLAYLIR
14-3-3 Bad PPI: disrupts binding of bovine 14-3-3 zeta to phospho-Bad peptide | P63103 | TR-FRET 14-3-3zeta/Dy647-pBad peptide displacement, 1 h | inhibition, % at 21.7 µM | 0.71% of 220,000 active;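 active = inhibition above about 70%, limit read from the data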;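 note: 0% = full 14-3-3 plus peptide FRET controls and 100% = background without 14-3-3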
Target sequence (P63103 whole entry, looked up): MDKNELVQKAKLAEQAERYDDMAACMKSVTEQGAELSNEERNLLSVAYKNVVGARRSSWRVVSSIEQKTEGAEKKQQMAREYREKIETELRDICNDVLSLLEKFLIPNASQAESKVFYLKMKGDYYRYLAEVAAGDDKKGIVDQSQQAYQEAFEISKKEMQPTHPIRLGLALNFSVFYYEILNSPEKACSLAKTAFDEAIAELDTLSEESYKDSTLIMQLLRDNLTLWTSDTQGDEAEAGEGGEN
eIF4E-4G inh: inhibitors of eIF4E and eIF4G interaction in translation initiation; TR-FRET eIF4E-eIF4GI(517-606) binding, 2 h; 0.37% of 220,000 active; inhibition, % at 21.7 µM; P63073+Q04637;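 note: 0% = full FRET control wells and 100% = background wells lacking eIF4GI fragment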
Mcl1-Bid inh: Mcl-1/Bid interaction inhibition. Q07820. TR-FRET Mcl-1/Bid-Dy647 peptide binding, 1536-well. inhibition, % at 21.7 µM. 0.97% of 220,000 active;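 active = compounds that cut the binding signal by more than half at the single screening dose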;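 note: His-tagged Mcl-1 with europium anti-His antibody binding Bid BH3 peptide; 0% = Mcl-1 plus peptide wells and 100% = peptide-only wells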
p47phox inh: inhibitors of human p47phox binding; P14598; p47phox/p22phox peptide binding, fluorescence polarization, 2 h; inhibition, % at 24.7 µM; 0.53% of 220,000 active; AID 1274;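 note: 0% = p47phox with labelled peptide and 100% = labelled peptide alone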
Bim-Mcl-1: human Bim-Mcl-1 interaction inhibition; Bead-based flow cytometry, Bim peptide-Mcl-1 binding; AID 1009; 0.1% of 190,000 active; inhibition, % at 10 µM; Q07820; in the data active = inhibition above about 40%;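 note: 0% = no compound tracer wells and 100% = peptide blocker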
* marks the source's active call; other numbers are inactive results; / = no result shown; [ ] = another dose, or the depositor's remark.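 Rule for the calls, unless noted: active = inhibition above about 30% (limit read from the data); inactive = the rest.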

SMILES | Mcl1-Noxa inh | 14-3-3 Bad PPI | eIF4E-4G inh | Mcl1-Bid inh | p47phox inh | Bim-Mcl-1
CCC[N+](CC#CCO)(CC#Cc1ccccc1)CCC | 7 | 0 | 91* | -9 | -19 | /
O=C1CN(C(=O)COC(=O)CNS(=O)(=O)/C=C/c2ccccc2)c2ccccc2N1 | 8 | 21 | -1 | 58* | 2 | -4
Cc1nc(S(=O)(=O)Nc2ccccc2C(=O)NCC2CC2)cn1C | 28 | 11 | -4 | -6 | -8 | /
Clc1ccccc1C(c1ccccc1)(c1ccccc1)n1ccnc1 | -1 | -4 | 3 | 8 | 13 | -3
CCC(CC)C(=O)NCc1ccc(OC)cc1 | -12 | 76* | 6 | -2 | -4 | 0
COc1ccc(NS(=O)(=O)c2cccc3cccnc23)cc1 | 6 | 1 | 1 | -6 | -6 | -5
COc1ccc(-n2cc(CNCc3cnc4ccccn34)c(-c3cccc(F)c3)n2)cc1 | 15 | -23 | -2 | -14 | -27 | 0
O=C(NNC(=O)C12CC3CC(CC(C3)C1)C2)c1ccco1 | -4 | 6 | 3 | -20 | 3 | 88*
O=C1NCCN/C1=C\C(=O)c1ccc(Cl)cc1 | 1 | -4 | 2 | -23 | -3 | /
CCOC(=O)c1c(CN2CCN(Cc3ccccc3)CC2)n(C)c2cc(Br)c(OC)cc12 | 4 | -7 | 3 | -38 | -16 | -2
CCn1cc(/C=N\NC(=O)c2ccccc2Cl)cn1 | -4 | 18 | 23 | -15 | 7 | -28
Cc1sc(NC(=S)NC(=O)c2ccco2)c(C#N)c1C | 1 | -7 | 0 | -21 | -15 | -4
CC1=CN2C(=N)/C(=C/c3ccc([N+](=O)[O-])o3)C(=O)N=C2S1 | 65* | 16 | 16 | 6 | -88 | -3
Cc1ccc(-n2nc3ccc(NC(=O)c4ccco4)cc3n2)cc1 | 1 | 44 | -20 | 66* | -7 | 0
COc1ccc2nc(NC(=S)N(C)C)sc2c1 | -29 | 3 | 41*[fluorescence artefact?] | -13 | -12 | 0
CCCS(=O)(=O)N1CCN(CC2CC=CCC2)CC1 (centres undefined) | 16 | 73* | 6 | 29 | -11 | -1
COC(=O)C1=C(C)C(c2ccc(OC)cc2OC)NC(=O)N1 (centres undefined) | 4 | -4 | -7 | 65* | 4 | 3
CNC(=S)NCC(O)c1ccc([N+](=O)[O-])cc1 (centres undefined) | -23 | -4 | -2 | -27 | 9 | -3
Cc1ccc(S(=O)(=O)/N=C2/C=C(Sc3ncn[nH]3)C(=O)c3ccccc32)cc1 | 98* | 88*[fluorescence artefact?] | 34*[fluorescence artefact?] | 65* | 53* | -7
C/C=C/C=C\C(=O)Nc1cccc(C2=NOC3(C2)C[C@@H](C(N)=O)N(C(=O)/C(C)=C/C)C3)c1 (some centres undefined) | 6 | -8 | -5 | -35 | -3 | /
CCC(=O)OC1(C#CCOc2ccc(OC)cc2)CCN(C)CC1 | 10 | 33 | 16 | 53* | -3 | 4
O=C(O)c1nn(-c2ccccc2-c2n[nH]c(=O)[nH]c2=O)c(=O)[nH]c1=O | 15 | 3 | -11 | -37 | 12 | /
O=C(ONc1ccc(N=NC(=O)c2ccccc2O)cc1)c1ccccc1 | 84* | 11 | 4 | 88* | 31* | 0
CCCNC(=O)CSc1nnc(-c2ccccc2Br)n1-c1cccc(C(F)(F)F)c1 | 22 | 13 | -1 | -21 | -5 | -3
CCCCCC(=O)NNC1=NCC(Cc2cccc(Cl)c2)S1 (centres undefined) | 3 | 26 | 0 | -27 | -4 | 0
SMILES | Mcl1-Noxa inh | 14-3-3 Bad PPI | eIF4E-4G inh | Mcl1-Bid inh | p47phox inh | Bim-Mcl-1
Cc1nonc1CN(C)C(=O)CC1C(=O)NCCN1Cc1ccccc1C(F)(F)F (centres undefined) | 16 | -9 | -2 | -14 | -5 | -3
O=[N+]([O-])c1cc(CN2CCCC2)ccc1Sc1ccc(Cl)cc1 | 11 | -9 | -2 | -29 | -4 | 0
Cc1ccc2c(c1)NC(=O)c1cccnc1N2 | 77* | 6 | 12 | -76 | -22 | -2
COc1ccc(-c2nn3c(COc4ccccc4)nnc3s2)cc1OC | -15 | 4 | 3 | -2 | 0 | -2
CC(=O)Nc1ccc(S(=O)(=O)NNC(=O)COc2cccc(C)c2)cc1 | 24 | -10 | 33*[fluorescence artefact?] | -18 | -8 | -1
Cc1noc(C)c1COC(=O)c1ccc(S(=O)(=O)N2CCCCC2)cc1 | 9 | -16 | 1 | -12 | -4 | 0
Cc1ccc(CNC(=O)CCS(=O)(=O)c2ccc(Br)cc2)cc1 | 5 | 96* | 4 | -90 | -7 | -1
O=C(O)c1ccccc1NS(=O)(=O)c1ccccc1C(F)(F)F | 53* | 12 | 0 | -5 | 4 | -2
O=C(NC1CCCCC1)c1ccc(-n2cnnn2)cc1 | -1 | 5 | 0 | 3 | -10 | /
COc1nc(N2CCCC2)nc(-n2nnc(C(C)=O)c2C)n1 | -1 | 2 | 1 | 6 | 16 | -3
Cc1cccc(CN2CCc3c(OCC(=O)NCc4ccco4)cccc3C2=O)c1 | 3 | 6 | -2 | 95* | -4 | -7
CC(=O)Nc1sc(N/N=C\c2cccc(Cl)c2)nc1-c1cccs1 | 37 | -6 | -4 | -10 | -15 | -6
O=C1CC(=O)N(Cc2ccco2)C(=S)N1 | 45 | 43 | -1 | 29 | -109 | -4
Cc1oc2c(O)c(O)ccc2c(=O)c1-c1ccccc1 | 71* | -4 | -21 | -38 | 0 | /
CN(C)c1ccc(C(CNC(=O)c2ccccc2F)c2c[nH]c3ccccc23)cc1 (centres undefined) | 66* | -1 | -2 | -2 | 2 | 27
COc1ccccc1C(=O)N/C(=N/c1nc(C)cc(C)n1)Nc1ccccc1 | -1 | 1 | -1 | -2 | -7 | /
CC(C)(C)n1nnnc1C(c1ccccc1)N1CCc2ccccc2C1 (centres undefined) | -4 | -4 | -6 | -20 | -11 | -2
O=C(CCCN1C(=O)c2ccccc2C1=O)Nc1ccccc1 | -17 | 3 | -2 | 78* | 4 | /
COc1ccc(C2=C/C(=C\c3ccc(OC(C)=O)cc3)C(=O)O2)cc1 | 22 | 11 | -1 | -12 | -13 | 0
COc1ccc(Cl)cc1NC(=S)NNC(=O)c1cccs1 | 18 | -10 | -3 | -51 | 1 | -1
Cn1c(=O)c2c(ncn2CC(=O)Nc2nccs2)n(C)c1=O | 23 | 2 | -3 | -29 | -8 | /
Cc1ccc2nc(-c3ccc(SCC(=O)Nc4nnc(C)s4)nc3)[nH]c2c1 | 68* | 31 | 7 | 70* | 7 | -4
COC(=O)C(C)(C)ONC(=O)Nc1ccccc1 | 6 | -4 | -3 | 2 | -12 | -5
